The list is not random: actives were taken first. Their share in the collection is about 19%.
Pf growth 96h – Primary qHTS for delayed death inhibitors of the malarial parasite plastid, 96 hour incubation; P. falciparum luciferase reporter growth, 96 h; 320,000 tested, 6.9% active; AID 504834, 2011; Potency, µM (doses to about 28.7 µM), hits mostly inhibitors
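Two parasite generations (96 h, 37 C, 5% CO2) of compound exposure in infected erythrocytes (0.05% parasitemia, 2% hematocrit). Luciferase-reporter P. falciparum; decreased luminescence indicates inhibited growth, aimed at apicoplast-acting delayed death.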
Cycloheximide cs – Cycloheximide Counterscreen for Small Molecule Inhibitors of Shiga Toxin. cell reporter, cycloheximide protein synthesis inhibition counterscreen. max response, %. 300,000 tested, 12% active; in the data active = max response mostly above about 13%, no sharp cut-off; inactive = mostly below about 14%; also: read at 38.3 µM for the half of the compounds with a filed dose
Pf growth 48h – Primary qHTS for delayed death inhibitors of the malarial parasite plastid, 48 hour incubation | Potency, µM (top dose mostly 28.7 µM), most hits filed as inhibitors | 310,000 tested, 5.9% active | P. falciparum luciferase growth in erythrocytes, 48 h
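Here the parasites carry a stable luciferase gene and grow inside erythrocytes in Albumax-based RPMI medium with compound for one erythrocytic cycle. Activity is scored as loss of luminescent signal.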
Marburg entry inh – qHTS for inhibitors of binding or entry into cells for Marburg Virus. Marburg virus pseudotyped entry inhibition, cell reporter. Potency, µM (titrated, usually from 37.8 µM), actives largely listed as inhibitors. 300,000 tested, 1.8% active; calls by dose curve; tested in HEK293 cells
Shiga inhibitor – A qHTS for Small Molecule Inhibitors of Shiga Toxin; Vero cells, Shiga toxin protein synthesis inhibition reporter; inhibition, % at 38.7 µM; 290,000 tested, 9.2% active; AID 2315, 2010; in the data active = inhibition mostly above about 28%, no sharp cut-off; inactive = mostly below about 43%
Lassa entry inh – qHTS for Inhibitors of binding or entry into cells for Lassa Virus; Lassa virus pseudotype entry inhibition, cell reporter; Potency, µM (doses to about 37.9 µM), actives largely listed as inhibitors; 300,000 tested, 1.2% active; AID 540256, 2011; calls by dose curve; tested in HEK293 cells; also: nearly all actives have a fitted effect of over 50% in size
Of the large screens only hits and unclear results are named; the others gave an inactive call. Unless noted, calls follow the shape of the dose curve; as a rule, active = well fitted inhibition curve with a large enough effect; inconclusive = small, poorly fitted or top-dose-only effect, or another doubt; inactive = no such curve, though single readings can be large or run the other way.

O=C(O)c1ccc(NS(=O)(=O)c2ccc(N3C(=O)CCC3=O)cc2)cc1	none
COc1cc(C(C[N+](=O)[O-])c2c(C)[nH]c3ccccc23)cc(OC)c1OC (configuration not stated)	Pf growth 48h 13µM, Marburg entry inh inconclusive
CCC1(C)Cc2nc3[nH]c(=S)n(-c4ccccc4)c(=O)c3cc2CO1 (configuration not stated)	Pf growth 96h 7.4µM
CSc1ncccc1C(=O)OCc1ccccc1	Cycloheximide cs 31.3, Shiga inhibitor 87.0, Lassa entry inh inconclusive
O=C(C1CCN(c2nc(-c3ccccc3)nc3c2CCC3)CC1)N1CCC(O)CC1	Pf growth 96h inconclusive, Pf growth 48h 3.7µM
Cc1ccccc1OCCOC(=O)c1cc(S(=O)(=O)N2CCCCC2)ccc1N1CCOCC1	Pf growth 96h inconclusive, Pf growth 48h 13µM, Marburg entry inh inconclusive, Lassa entry inh inconclusive (no result: Cycloheximide cs, Shiga inhibitor)
CC(=O)Nc1cccc(NC(=O)CSc2nc3c(=O)n(C)c(=O)n(C)c3n2C)c1	none (no result: Cycloheximide cs, Shiga inhibitor)
Cc1cccc(OCc2nc(-c3nonc3N)no2)c1C	Pf growth 96h inconclusive, Cycloheximide cs 56, Marburg entry inh inconclusive, Shiga inhibitor 53
CCOC(=O)c1ccc(N2C(=O)C3C(/C=C/c4ccccc4)OC4(C(=O)c5ccccc5C4=O)C3C2=O)cc1 (configuration not stated)	Pf growth 96h inconclusive
CCC(=O)Nc1ccc(NC(=O)CSc2nnnn2CC)cc1C	none
c1ccc(COc2ccc(CNn3cnnc3)cc2)cc1	Cycloheximide cs 26, Shiga inhibitor 65
CCOc1ccc(C(Nc2cccnc2)c2cc(Cl)c3cccnc3c2O)cc1 (configuration not stated)	Pf growth 96h inconclusive, Pf growth 48h inconclusive, Marburg entry inh inconclusive, Lassa entry inh inconclusive
CC(=O)Oc1ccc(N(C(C)=O)S(=O)(=O)c2ccc(C)c([N+](=O)[O-])c2)cc1	Pf growth 96h 2.6µM
Cc1occc1C(=O)N/N=C/c1ccccc1[N+](=O)[O-]	Cycloheximide cs 61.8, Marburg entry inh inconclusive, Shiga inhibitor 64.5, Lassa entry inh inconclusive
O=C(Nc1ccccc1)N1CC=C(c2ccc(F)cc2)CC1	Cycloheximide cs 52, Pf growth 48h 10µM, Marburg entry inh inconclusive, Shiga inhibitor 95 (no result: Pf growth 96h)
Nc1ncc(Br)cc1S(=O)(=O)NCCC(=O)NCCc1ccccc1	Cycloheximide cs 27 (no result: Marburg entry inh, Lassa entry inh)
Cc1ccc(-n2cc(CNC(C)Cc3cnccn3)c(-c3cccc(C)c3)n2)cc1 (configuration not stated)	Pf growth 48h 3.3µM, Marburg entry inh inconclusive, Lassa entry inh inconclusive
CSc1ccccc1OCc1cc(C(=O)NCc2cccc(C)n2)no1	Pf growth 96h 4.1µM, Cycloheximide cs 80, Shiga inhibitor 99 (no result: Marburg entry inh, Lassa entry inh)
O=C(CSc1nnc(-c2ccccn2)o1)Nc1ccccc1	Pf growth 96h inconclusive, Marburg entry inh inconclusive, Shiga inhibitor 64.9
CCCCCC(O)(c1ccccc1)C(CN1CCOCC1)c1ccccc1 (configuration not stated)	Pf growth 48h 2.62µM (no result: Marburg entry inh, Lassa entry inh)
O=C(c1ccc(C(F)(F)F)cc1)C1CCCN(C(=O)CN2CCCC2=O)C1 (configuration not stated)	none
CC(C)NCC(O)COc1ccc2c(c1)CCC2 (configuration not stated)	Cycloheximide cs 32, Marburg entry inh inconclusive, Shiga inhibitor 110, Lassa entry inh inconclusive
CCOC(=O)CN1N=C(/C=C/c2ccc(C)cc2)CCC1=O	Shiga inhibitor 47
CCn1c(SCC(=O)c2ccc(C)cc2)nnc1-c1ccoc1C	Pf growth 96h 15µM, Cycloheximide cs 27
Cc1ccccc1CCN1CCCC(CN(C)C(=O)C(=O)c2ccco2)C1 (configuration not stated)	Cycloheximide cs 18
CCN(CC)CCN=Cc1c(O)n(C2CCCCCC2)c(=O)[nH]c1=O	none (no result: Pf growth 96h)
CC(Oc1cccc(Cl)c1)C(=O)Nc1ccc(S(=O)(=O)N(C)C2CCN(C)CC2)cc1 (configuration not stated)	Pf growth 96h inconclusive, Pf growth 48h 9.28µM, Marburg entry inh inconclusive (no result: Cycloheximide cs, Shiga inhibitor)
CCc1ccc(-c2nc(CS(=O)CC(=O)NCCc3ccc(C)cc3)c(C)o2)cc1 (configuration not stated)	none (no result: Pf growth 96h, Cycloheximide cs, Pf growth 48h, Marburg entry inh, Shiga inhibitor)
CS(=O)c1ccccc1-c1nc(-c2cccc(Cl)c2)no1 (configuration not stated)	Cycloheximide cs 53.0
O=[N+]([O-])c1ccc(/C=N/Nc2nc(N3CCCCC3)nc(N3CCCCC3)n2)cc1	Pf growth 48h inconclusive (no result: Marburg entry inh, Lassa entry inh)
O=C(O)Cn1nc(-c2ccccc2)ccc1=O	Pf growth 96h 3.29µM, Lassa entry inh inconclusive
COCCSc1ccccc1C(=O)N1CCN(c2ccccc2)CC1	none
Cc1ccccc1OC(=O)c1cc(-c2ccc3c(c2)OCCO3)on1	none (no result: Pf growth 96h, Cycloheximide cs, Pf growth 48h, Shiga inhibitor)
O=C(Nc1nc(=O)c2ccccc2s1)c1ccc(F)cc1	Pf growth 96h inconclusive, Cycloheximide cs 15, Marburg entry inh inconclusive, Shiga inhibitor 50
COc1cccc(CNCCc2ccc3c(c2)OCO3)c1OC	Pf growth 96h inconclusive (no result: Marburg entry inh, Shiga inhibitor, Lassa entry inh)
COc1cc(/C=N/n2cnnc2)ccc1OCc1ccc(C)cc1	Lassa entry inh inconclusive (no result: Pf growth 96h)
COc1cc(S(=O)(=O)N2CCN3CCCC3C2)ccc1-n1cnnn1 (configuration not stated)	Lassa entry inh inconclusive (no result: Pf growth 96h)
O=C(NC1CCCc2c1cnn2-c1ccc(F)cc1F)c1ccccc1N1CCOCC1 (configuration not stated)	Pf growth 96h 4.1µM, Pf growth 48h inconclusive, Marburg entry inh inconclusive
COc1cccc(NC(=O)CN(C)C(=O)c2cc(C)oc2C)c1	none (no result: Cycloheximide cs, Marburg entry inh, Shiga inhibitor, Lassa entry inh)
COC(=O)Cn1ncc(N(C)Cc2ccccc2)c(Cl)c1=O	Cycloheximide cs 41, Marburg entry inh inconclusive, Shiga inhibitor 72, Lassa entry inh inconclusive
CCOC(=O)N1CCN(CC(=O)c2ccc(O)c(C)c2O)CC1	Cycloheximide cs 31.4 (no result: Marburg entry inh, Lassa entry inh)
Nc1cc(N)nc(SCC(=O)N2CCCCC2)n1	none
CCCC(=O)Nc1ccccc1NC(=O)c1ccc(OCC)cc1	none (no result: Marburg entry inh, Lassa entry inh)
O=C(c1cccc(Oc2c(Cl)cccc2[N+](=O)[O-])c1)N1CCOCC1	none
CC(C)Oc1ccc(C(=O)Nc2ccc(N(C)C)cc2)cc1	Cycloheximide cs 25, Shiga inhibitor 90, Lassa entry inh inconclusive
c1cnc2ccc(C(c3nnnn3C3CCCCC3)N3CCCCC3)cc2c1 (configuration not stated)	Pf growth 48h inconclusive, Lassa entry inh inconclusive
O=c1[nH]c(/C=C/c2ccccc2)c([N+](=O)[O-])c(=O)[nH]1	Pf growth 96h 10µM
Cc1ccc(-c2nc3ccccc3n2C)o1	Cycloheximide cs 57, Marburg entry inh inconclusive, Shiga inhibitor 74, Lassa entry inh inconclusive (no result: Pf growth 48h)
CC(Oc1ccc(Cl)cc1)C(=O)N1CCCc2ccccc21 (configuration not stated)	Pf growth 96h inconclusive, Pf growth 48h inconclusive (no result: Marburg entry inh, Lassa entry inh)

Screens: PubChem, National Center for Advancing Translational Sciences (NCATS)
